We go through 15 compounds from ChEMBL document CHEMBL2218924, “A broad activity screen in support of a chemogenomic map for kinase signalling research and drug discovery” (Biochem J, 2013).

The structures appear in SMILES notation.

The target in experiment [1] is Protein kinase C alpha type (Homo sapiens) (UniProt P17252). The conditions noted are these: at 1 µM.
Experiment [2] shares this target. Particulars: at 10 µM.
Experiment [3] has as its target Protein kinase C beta type (Homo sapiens) (UniProt P05771). The conditions noted are these: at 1 µM.
Experiment [4] has the same target. The conditions noted are these: at 10 µM.
Experiment [5] shares this target. Particulars: at 1 µM. The source holds these as a separate data set.
For experiment [6] the target is unchanged. The conditions noted are these: at 10 µM. The source holds these as a separate data set.
For experiment [7], the target named is Protein kinase C gamma type (Homo sapiens) (UniProt P05129). Particulars: at 1 µM.
Experiment [8] shares this target. Particulars: at 10 µM.
Experiment [9] deals with Protein kinase C delta type (Homo sapiens) (UniProt Q05655). The conditions noted are these: at 1 µM.
Chain of Protein kinase C delta type (Homo sapiens) (Q05655 whole entry, looked up): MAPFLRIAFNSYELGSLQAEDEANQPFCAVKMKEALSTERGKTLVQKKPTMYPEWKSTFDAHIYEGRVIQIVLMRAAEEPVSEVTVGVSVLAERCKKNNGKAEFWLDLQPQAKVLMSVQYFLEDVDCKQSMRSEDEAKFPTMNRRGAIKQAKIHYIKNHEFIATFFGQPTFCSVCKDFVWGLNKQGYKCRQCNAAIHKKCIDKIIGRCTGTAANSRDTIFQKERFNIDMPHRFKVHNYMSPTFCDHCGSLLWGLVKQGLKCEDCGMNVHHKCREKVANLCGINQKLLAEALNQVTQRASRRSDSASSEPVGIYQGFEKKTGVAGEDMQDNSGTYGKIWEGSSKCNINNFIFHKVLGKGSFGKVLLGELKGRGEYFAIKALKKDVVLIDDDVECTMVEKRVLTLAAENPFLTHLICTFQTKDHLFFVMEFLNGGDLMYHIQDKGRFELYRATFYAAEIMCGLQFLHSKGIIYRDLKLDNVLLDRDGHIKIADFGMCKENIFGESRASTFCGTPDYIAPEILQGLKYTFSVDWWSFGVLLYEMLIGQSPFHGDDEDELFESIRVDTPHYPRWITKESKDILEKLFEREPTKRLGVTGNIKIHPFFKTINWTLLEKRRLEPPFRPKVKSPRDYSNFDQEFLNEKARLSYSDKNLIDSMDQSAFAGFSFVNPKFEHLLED
Experiment [10] shares this target. Particulars: at 10 µM.
Experiment [11] addresses T1, Protein kinase C epsilon type (Homo sapiens) (UniProt Q02156).
T1 sequence (whole entry): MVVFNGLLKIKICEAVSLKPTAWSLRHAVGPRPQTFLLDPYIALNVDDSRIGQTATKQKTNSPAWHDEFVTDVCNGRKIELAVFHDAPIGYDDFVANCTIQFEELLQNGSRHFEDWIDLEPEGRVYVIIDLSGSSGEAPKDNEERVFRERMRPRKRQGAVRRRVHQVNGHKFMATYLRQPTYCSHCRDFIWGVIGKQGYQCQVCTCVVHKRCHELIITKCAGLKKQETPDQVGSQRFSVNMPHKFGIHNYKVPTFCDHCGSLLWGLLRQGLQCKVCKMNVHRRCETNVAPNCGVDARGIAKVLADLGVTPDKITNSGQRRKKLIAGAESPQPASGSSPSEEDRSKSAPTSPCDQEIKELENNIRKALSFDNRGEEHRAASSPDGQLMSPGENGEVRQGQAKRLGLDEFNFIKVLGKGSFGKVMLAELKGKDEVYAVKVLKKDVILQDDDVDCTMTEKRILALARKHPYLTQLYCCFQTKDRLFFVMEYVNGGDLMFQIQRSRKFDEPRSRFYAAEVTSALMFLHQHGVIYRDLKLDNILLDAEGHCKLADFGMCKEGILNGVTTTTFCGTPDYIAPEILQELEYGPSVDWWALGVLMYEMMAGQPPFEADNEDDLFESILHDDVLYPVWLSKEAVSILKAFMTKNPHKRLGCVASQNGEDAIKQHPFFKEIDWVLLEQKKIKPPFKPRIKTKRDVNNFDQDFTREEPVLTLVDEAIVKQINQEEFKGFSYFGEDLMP
Particulars: at 1 µM.

Experiment [12] concerns the target T1, Protein kinase C epsilon type (Homo sapiens). Particulars: at 10 µM.

Chain of Protein kinase C beta type (Homo sapiens) (P05771 2-671 limits assumed): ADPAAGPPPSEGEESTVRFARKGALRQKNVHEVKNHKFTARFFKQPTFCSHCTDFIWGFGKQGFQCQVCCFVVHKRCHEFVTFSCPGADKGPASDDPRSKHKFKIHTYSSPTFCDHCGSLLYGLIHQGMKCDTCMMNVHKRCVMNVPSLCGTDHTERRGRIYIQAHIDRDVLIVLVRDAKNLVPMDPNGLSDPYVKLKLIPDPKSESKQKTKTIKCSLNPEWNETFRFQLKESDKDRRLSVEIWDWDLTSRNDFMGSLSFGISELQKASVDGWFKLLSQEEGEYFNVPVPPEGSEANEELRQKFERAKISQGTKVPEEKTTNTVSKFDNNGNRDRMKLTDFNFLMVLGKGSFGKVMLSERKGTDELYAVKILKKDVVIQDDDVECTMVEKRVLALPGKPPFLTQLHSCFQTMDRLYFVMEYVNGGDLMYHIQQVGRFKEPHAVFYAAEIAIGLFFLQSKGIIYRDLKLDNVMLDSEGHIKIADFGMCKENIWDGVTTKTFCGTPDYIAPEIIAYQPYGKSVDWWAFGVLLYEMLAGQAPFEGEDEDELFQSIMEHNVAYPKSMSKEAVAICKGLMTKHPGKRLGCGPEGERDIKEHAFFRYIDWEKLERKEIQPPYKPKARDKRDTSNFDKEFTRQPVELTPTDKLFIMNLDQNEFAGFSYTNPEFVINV

One may read the residual activity as the signal under treatment as a percentage of the control signal. Take `COc1cc2ncnc(Nc3ccc(O)c(Br)c3)c2cc1OC`: the residual activity in [1] turned out to be 107%; in experiment [2], 109%; in experiment [3], 97%; in [4], 83%; in experiment [5], 94%; in experiment [6] it was 97%. Also, the residual activity was 102% in experiment [7]; 100% in [8]; 100% in [9]; 81% in experiment [10]; 89% in experiment [11]; 83% in [12].
Regarding `Oc1c2ccccc2c2c3c(cccc13)N=N2`, the residual activity came out at 98% in experiment [1]; 73% in experiment [2]; 102% in experiment [3]; 104% in [4]; 108% in [5]; 102% in experiment [6]. The residual activity in experiment [7] came out at 73%; in [8], 30%; in experiment [9], 99%; in [10], 71%; in [11], 101%; in experiment [12], 84%.
In the case of `O=c1c2ccccc2[nH]c(=S)n1CCN1CCC(=C(c2ccc(F)cc2)c2ccc(F)cc2)CC1`, the residual activity in experiment [1] came out at 108%; in experiment [2], 105%; in [3], 109%; in [4], 109%; in [5], 101%; in [6] it was 104%. Besides, the residual activity in [7] was found to be 116%; in [8] it was 117%; in experiment [9] it was 101%; in experiment [10] it was 97%; in experiment [11], 91%; in experiment [12], 93%.
Take `C[C@@H](N)[C@H]1CC[C@H](C(=O)Nc2ccncc2)CC1`: the residual activity in experiment [1] was determined as 94%; in experiment [2], 84%; in experiment [3], 101%; in experiment [4] it was 87%; in experiment [5], 81%; in experiment [6], 34%. Besides, the residual activity in experiment [7] worked out at 97%; in experiment [8] it was 96%; in [9] it was 48%; in experiment [10], 12%; in experiment [11], 71%; in experiment [12] it was 31%.
As for `CC(=O)c1ccc(N2CCOCC2)cc1O`, the residual activity in experiment [1] is 101%; in experiment [2], 102%; in [3], 107%; in experiment [4] it was 101%; in [5] it was 100%; in experiment [6] it was 93%. Also, the residual activity in experiment [7] is 109%; in experiment [8], 108%; in experiment [9] it was 101%; in [10] it was 103%; in [11], 91%; in experiment [12], 82%.
For the compound `Nc1nc(Nc2ccc(S(N)(=O)=O)cc2)nn1C(=S)Nc1c(F)cccc1F`, the residual activity amounted to 51% in experiment [1]; 18% in experiment [2]; 84% in experiment [3]; 38% in experiment [4]; 88% in [5]; 78% in [6]. The residual activity was 71% in experiment [7]; 66% in experiment [8]; 10% in experiment [9]; 9% in experiment [10]; 30% in experiment [11]; 8% in experiment [12].
For `O=C1NC(=O)c2c1c1c3ccccc3[nH]c1c1[nH]c3cc(Br)ccc3c21`, the residual activity in [1] turned out to be 102%; in [2], 103%; in experiment [3], 108%; in [4], 95%; in experiment [5], 104%; in experiment [6], 95%. Further, the residual activity in experiment [7] was 99%; in experiment [8] it was 100%; in [9], 97%; in experiment [10], 102%; in experiment [11], 94%; in experiment [12] it was 102%.
For `CC#CC(=O)Nc1cc2c(Nc3ccc(F)c(Cl)c3)ncnc2cn1`, the residual activity in experiment [1] was 103%; in experiment [2], 96%; in experiment [3] it was 113%; in experiment [4], 103%; in experiment [5] it was 101%; in experiment [6], 101%. The residual activity in experiment [7] turned out to be 109%; in experiment [8] it was 105%; in [9] it was 94%; in experiment [10], 102%; in experiment [11], 90%; in experiment [12] it was 94%.
For the compound `Nc1n[nH]c2nnc(-c3c(-c4ccccc4)nn4ccccc34)cc12`, the residual activity in [1] amounted to 97%; in experiment [2], 91%; in [3], 99%; in [4] it was 96%; in experiment [5], 102%; in experiment [6], 93%. The residual activity in experiment [7] is 98%; in experiment [8], 98%; in experiment [9] it was 22%; in [10] it was 4%; in experiment [11], 101%; in experiment [12], 41%.
Regarding `CC[n+]1c(/C=C/N(C)c2ccccc2)n(-c2ccccc2)c2ccc(-c3nc4ccccc4s3)cc21`, the residual activity in [1] was determined as 112%; in experiment [2], 103%; in experiment [3], 103%; in experiment [4], 97%; in experiment [5] it was 96%; in experiment [6], 92%. The residual activity was found to be 115% in [7]; 110% in experiment [8]; 100% in experiment [9]; 102% in experiment [10]; 101% in [11]; 107% in [12].
Turning to `O=Nc1c(-c2c(O)[nH]c3ccccc23)[nH]c2ccccc12`, the residual activity in experiment [1] worked out at 93%; in experiment [2], 86%; in experiment [3], 93%; in [4], 94%; in experiment [5], 95%; in [6] it was 102%. Moreover, the residual activity in experiment [7] was found to be 92%; in experiment [8], 73%; in experiment [9], 85%; in [10] it was 80%; in experiment [11] it was 106%; in experiment [12], 91%.
Take `O=C1Nc2cc(Br)ccc2/C1=C1/Nc2ccccc2/C1=N\O`: the residual activity in experiment [1] worked out at 98%; in experiment [2] it was 104%; in [3] it was 100%; in experiment [4], 101%; in [5], 102%; in experiment [6], 95%. In addition, the residual activity in [7] amounted to 101%; in experiment [8] it was 107%; in experiment [9], 112%; in experiment [10], 118%; in experiment [11], 107%; in experiment [12], 91%.
With `Oc1n[nH]c2nnc(-c3c(-c4ccccc4)nn4ccccc34)cc12`, the residual activity in experiment [1] turned out to be 102%; in [2] it was 92%; in experiment [3], 94%; in experiment [4] it was 98%; in experiment [5], 103%; in experiment [6], 97%. Besides, the residual activity stood at 96% in experiment [7]; 103% in experiment [8]; 99% in experiment [9]; 95% in experiment [10]; 97% in experiment [11]; 98% in experiment [12].
Take `COc1cccc(-c2cc(=O)c3ccccc3o2)c1N`: the residual activity in experiment [1] came out at 113%; in experiment [2] it was 104%; in [3], 106%; in experiment [4], 105%; in [5], 121%; in [6] it was 108%. For the same compound, the residual activity in experiment [7] was 107%; in [8] it was 119%; in experiment [9], 113%; in experiment [10], 113%; in [11], 106%; in [12] it was 100%.
As for `CO[C@H]1C[C@@H]2CC[C@@H](C)[C@@](O)(O2)C(=O)C(=O)N2CCCC[C@H]2C(=O)O[C@H]([C@H](C)C[C@@H]2CC[C@@H](O)[C@H](OC)C2)CC(=O)[C@H](C)/C=C(\C)[C@@H](O)[C@@H](OC)C(=O)[C@H](C)C[C@H](C)/C=C/C=C/C=C/1C`, the residual activity stood at 99% in experiment [1]; 99% in experiment [2]; 107% in [3]; 106% in experiment [4]; 105% in [5]; 103% in experiment [6]. Also, the residual activity in [7] was 105%; in [8] it was 98%; in [9] it was 98%; in experiment [10], 99%; in [11] it was 81%; in experiment [12] it was 82%.
